“And” between values parts separate entries of the source, which are not always exact repeats. Identical values can stand only once. In all, about 16,000 compounds went through this assay and about 960 (6%) were called active. For the sample, actives were picked, then their nearest neighbours and some compounds at random. A number with no mark means an inactive call.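 The calls were made as follows: active = compound fluorescence over control fluorescence at most 0.8, a quencher, or at least a set upper limit, an enhancer; inactive = ratio between 0.8 and the set upper limit.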
Assay: Cy5 fluorescence quenchers or enhancers, artefact control for HCV NS3 helicase inhibitor project, biochemical, ChemBridge library, Cy5 readout (AID 720488)
Details: Cy5-dT15 DNA with NS3h, at 100 µM, actives lie on both sides, signal over control mean, under 1 quenches
For `O=C1CC2c3ccccc3C1C1C(=O)N(c3ccc(Br)cc3)C(=O)C21` (stereo not given), the fluorescence interference ratio was 1.04. Work on `CN(C)c1ccc(/C=C2/SC(=S)N(c3ccc(F)cc3)C2=O)cc1` yielded a fluorescence interference ratio of 1.06. With `COc1cc(/C=C2/SC(=S)NC2=O)ccc1OCCOCCOc1ccc(C)cc1` the fluorescence interference ratio was 0.925. With `O=C(NC(=S)Nc1ccc(-c2nc3cc(Cl)ccc3o2)cc1)c1ccco1` the fluorescence interference ratio was 2.04 (active). For `CCN1C(=O)/C(=C\c2ccc(OCc3ccccc3Cl)cc2)SC1=S`, the fluorescence interference ratio was 0.997. For `O=[N+]([O-])c1ccc(N2CCN(CCO)CC2)cc1NC(c1ccccc1)c1ccccc1`, the fluorescence interference ratio was 0.793 (active). Molecule `O=C(/C=C/c1ccc(F)cc1)Nc1cccc(Cl)c1Cl` has a fluorescence interference ratio of 1.01. In the case of `C/C(=N/NS(=O)(=O)c1ccccc1)c1cccc(Br)c1`, the fluorescence interference ratio is reported as 1.04. In the case of `Cc1cc(Br)cc(C)c1NC(=O)c1cc2ccccc2o1`, the fluorescence interference ratio is reported as 0.937. Molecule `Cc1cc(C)cc(N2C(=O)NC(=O)/C(=C\c3ccc(F)cc3)C2=O)c1` has a fluorescence interference ratio of 1.02. `CCC(=O)Nc1ccccc1C(=O)N1CCN(Cc2ccccc2)CC1` gave a fluorescence interference ratio of 0.994. With `CC1(C(=O)Nc2ccccc2Cl)CC2c3ccccc3C1c1ccccc12` (stereo not given) the fluorescence interference ratio was 0.972. `O=C(CCN1C(=O)/C(=C/c2cccs2)SC1=S)NC12CC3CC(CC(C3)C1)C2` showed a fluorescence interference ratio of 0.998. With `CCn1c(-c2ccc(OC)cc2)n[nH]c1=S` the fluorescence interference ratio was 1 and 1.01. In the case of `CC(C)(C)c1ccccc1OCC(O)CN1CCCC1` (stereo not given), the fluorescence interference ratio is reported as 1.05. With `O=C(CSc1ccc(Cl)cc1Cl)Nc1cccc([N+](=O)[O-])c1` the fluorescence interference ratio was 0.897. For `COC(=O)C1CC(OCc2ccccc2)C1` (stereo not given), the fluorescence interference ratio was 0.97. Work on `COc1ccc(C(=O)COc2cc3c(C(=O)OC(C)C)c(C)oc3cc2Br)cc1` yielded a fluorescence interference ratio of 1. For `O=C(NCc1cccs1)c1cc2n(n1)C(C(F)(F)F)CC(c1ccc(Cl)c(Cl)c1)N2` (stereo not given), the fluorescence interference ratio was 1.05. Work on `O=C(CCN1C(=O)/C(=C/c2ccccc2)SC1=S)Nc1cccc(Cl)c1` yielded a fluorescence interference ratio of 1.04. With `Cc1ccc(C(=O)Nc2ccc(Cl)cn2)cc1[N+](=O)[O-]` the fluorescence interference ratio was 1.02. Molecule `COc1ccccc1NC(=O)CN(c1cccc([N+](=O)[O-])c1)S(=O)(=O)c1ccccc1` has a fluorescence interference ratio of 0.943. `COc1cccc(C2C(C(=O)Nc3ccccc3)=C(C)N=c3s/c(=C\c4c[nH]c5ccccc45)c(=O)n32)c1` (stereo not given) gave a fluorescence interference ratio of 1.04. `COc1ccc2occ(C(=O)c3ccc(N=C(C)N(C)C)cc3)c2c1` gave a fluorescence interference ratio of 1.07. With `COc1cc(C(=O)N2CCC(Cc3ccccc3)CC2)c([N+](=O)[O-])cc1OC` the fluorescence interference ratio was 0.65 (active). Work on `COC(=O)C1=C(O)/C(=C\c2ccccc2C(F)(F)F)N=C1C` yielded a fluorescence interference ratio of 0.891. `COc1ccc(NC(=O)C(=O)NCc2ccccn2)c(OC)c1` gave a fluorescence interference ratio of 1.03. In the case of `CCN(CC)c1ccc(NC(=O)/C(=C\c2ccccc2)NC(C)=O)cc1`, the fluorescence interference ratio is reported as 1.28 (active). Molecule `Cc1ccccc1CC1S/C(=N/N=C\c2ccc(N(C)C)cc2)NC1=O` (stereo not given) has a fluorescence interference ratio of 0.981. `Cc1cc(/C=N\O)c(C)n1-c1ccc(F)cc1` showed a fluorescence interference ratio of 0.964. For `COc1cc(NC(=O)c2ccc(Br)cc2)cc([N+](=O)[O-])c1`, the fluorescence interference ratio was 0.953. `COCCCNC(=O)C(=O)NCCc1ccc(OC)c(OC)c1` showed a fluorescence interference ratio of 0.956. In the case of `C=CCOc1ccccc1C=C1C(=O)NC(=O)NC1=O`, the fluorescence interference ratio is reported as 0.999. Molecule `CCNC(=O)NC1C(NC(=O)NCC)N(C)C(=O)N1C` (stereo not given) has a fluorescence interference ratio of 0.995. In the case of `CCOC(=O)c1sc(NC(=O)c2ccc(OC)cc2)c(C(=O)OCC)c1C`, the fluorescence interference ratio is reported as 1.02. With `O=C(/C=C\c1ccccc1)Nc1ccc(Br)cn1` the fluorescence interference ratio was 0.948. For `CCOC(=O)c1ccc(NC(=O)CN(c2cccc([N+](=O)[O-])c2)S(=O)(=O)c2ccccc2)cc1`, the fluorescence interference ratio was 0.663 (active). For `COc1ccc(C2CC(c3ccc([N+](=O)[O-])cc3)=NN2)cc1` (stereo not given), the fluorescence interference ratio was 0.645 (active). For `O=[N+]([O-])c1ccc(N2CCN(S(=O)(=O)c3ccccc3)CC2)cc1N1CCOCC1`, the fluorescence interference ratio was 1.11. For `COc1ccc2c(c1)-c1c(ssc1=S)C(C)(C)N2C(=O)COc1ccccc1`, the fluorescence interference ratio was 0.931. Work on `COc1ccc(S(=O)(=O)N(CCc2ccccc2)CC(=O)Nc2ccccc2F)cc1` yielded a fluorescence interference ratio of 1. Molecule `COC(=O)c1ccc(COc2ccc3c4c(c(=O)oc3c2)CCC4)cc1` has a fluorescence interference ratio of 0.926. For `Cc1c(N2C(=O)S/C(=C\c3ccc(N(C)C)cc3)C2=O)c(=O)n(-c2ccccc2)n1C`, the fluorescence interference ratio was 1.02. For `O=C(NCCCN1CCOCC1)C(=O)Nc1ccc(F)cc1`, the fluorescence interference ratio was 1.06. For `O=C(Nc1ccc(OC(F)(F)F)cc1)c1nn2c(c1Br)NC(c1cccs1)CC2C(F)(F)F` (stereo not given), the fluorescence interference ratio was 1. Molecule `CCOC(=O)c1ccc(NC2C=CS(=O)(=O)C2)cc1` (stereo not given) has a fluorescence interference ratio of 0.986. `Cc1cccc(NC(=O)/C=C/c2ccc(F)cc2)c1` gave a fluorescence interference ratio of 0.934. Molecule `O=c1oc2cc(OC/C=C/c3ccccc3)ccc2c2ccccc12` has a fluorescence interference ratio of 1.11. Molecule `COc1ccc(S(=O)(=O)Nc2cc(Br)c(O)c(Br)c2)cc1` has a fluorescence interference ratio of 0.972. In the case of `COc1ccc(CCNc2cc(N3CCOCC3)ccc2[N+](=O)[O-])cc1OC`, the fluorescence interference ratio is reported as 0.856. `Cc1cc(Nc2cccc(C(F)(F)F)c2)n2c(nc3ccccc32)c1C#N` gave a fluorescence interference ratio of 1.06. Molecule `Oc1cccc(Nc2nc(-c3ccc(Br)cc3)cs2)c1` has a fluorescence interference ratio of 0.941. Work on `O=C1OC(c2ccc(F)cc2)=N/C1=C\c1ccc2c(c1)OCO2` yielded a fluorescence interference ratio of 1.09. In the case of `CCOC(=O)c1c(-c2ccc(C)cc2C)csc1NC(=S)NC(=O)c1ccccc1`, the fluorescence interference ratio is reported as 1.21 (active). With `COc1ccc(Br)cc1/C=C1/SC(=S)N(c2cccc(C(F)(F)F)c2)C1=O` the fluorescence interference ratio was 0.773 (active). `O=C1NC(=O)C(=Cc2cc([N+](=O)[O-])cc(Br)c2O)C(=O)N1` showed a fluorescence interference ratio of 0.895. For `Cc1cccc(CN2CCN(S(C)(=O)=O)CC2)c1`, the fluorescence interference ratio was 0.788 (active). `O=[N+]([O-])c1cccc(S(=O)(=O)NCc2ccccn2)c1` showed a fluorescence interference ratio of 1.05. In the case of `COC(=O)c1cc(NC(=O)COc2ccc([N+](=O)[O-])cc2)cc(C(=O)OC)c1`, the fluorescence interference ratio is reported as 1.05. In the case of `CN1C(=O)/C(=C\c2ccccc2OCCOc2ccc(Br)cc2)SC1=S`, the fluorescence interference ratio is reported as 1.14. With `COc1cc(CN2CCN(Cc3cccc(F)c3)CC2)cc(OC)c1OC` the fluorescence interference ratio was 1.09. `C=CCc1ccccc1OCCn1cc(/C=C2/SC(=S)N(CC)C2=O)c2ccccc21` showed a fluorescence interference ratio of 1.05. `COc1ccc(C(=O)Nc2ncc([N+](=O)[O-])s2)cc1OC` gave a fluorescence interference ratio of 0.92. In the case of `O=[N+]([O-])c1ccc(-c2ccc(I)cc2)cc1`, the fluorescence interference ratio is reported as 0.706 (active). Molecule `Cn1cnc2c1c(=O)n(Cc1ccc(F)cc1)c(=O)n2C` has a fluorescence interference ratio of 1.12. In the case of `Cc1cc(C(=O)Nc2ccccc2C(=O)O)ccc1NC(=O)CC(C)C`, the fluorescence interference ratio is reported as 1.04. Molecule `CC(=O)OC(OC(C)=O)c1ccc([N+](=O)[O-])s1` has a fluorescence interference ratio of 0.829. With `CCN(CC)c1ccc(/C=C2\C(=O)NC(=O)N(C)C2=O)cc1` the fluorescence interference ratio was 1.29 (active). Molecule `NS(=O)(=O)c1ccc(CNC(=O)c2ccc(Cl)cc2[N+](=O)[O-])cc1` has a fluorescence interference ratio of 0.985. In the case of `COc1ccc(NC(=O)c2cccc(Cl)c2Cl)cc1OC`, the fluorescence interference ratio is reported as 0.784 (active). With `CCOCCOCCC(C(=O)O)P(=O)(c1ccccc1)c1ccccc1` (stereo not given) the fluorescence interference ratio was 0.631 (active). In the case of `CC1CCN(c2ccc([N+](=O)[O-])c(SCCO)c2)CC1`, the fluorescence interference ratio is reported as 0.613 (active). Work on `CCN1C(=O)C(=Cc2ccc(O)cc2)C(=O)NC1=S` yielded a fluorescence interference ratio of 1.02. `O=C(Nc1ccc(Br)cc1)c1ccc(S(=O)(=O)N2CCCC2)cc1` showed a fluorescence interference ratio of 0.938. `CS(=O)(=O)N(CC(=O)N1CCOCC1)c1ccccc1Cl` showed a fluorescence interference ratio of 0.989. For `N#Cc1c(N)nc2sc(C(=O)Nc3ccccc3)c(N)c2c1-c1ccco1`, the fluorescence interference ratio was 1.21 (active). With `Cc1cccc(N2C(=O)S/C(=C/c3ccc(N(C)C)cc3)C2=O)c1` the fluorescence interference ratio was 0.733 (active). With `CCOc1cc(/C=C(\C#N)c2nc3ncc(Br)cc3[nH]2)ccc1O` the fluorescence interference ratio was 0.791 (active). For `O=C(Nc1ccc(Cl)c(Cl)c1)Nc1nnc(-c2ccc(Br)cc2)s1`, the fluorescence interference ratio was 1.03. `COc1ccc(OC)c(N2C(=O)NC(=O)C(=Cc3ccc(C)o3)C2=O)c1` showed a fluorescence interference ratio of 1.1. `CCCCOCP(=O)(c1ccccc1)c1ccccc1` showed a fluorescence interference ratio of 1.1. `Cc1cccc(C(=O)Nc2cccc(NC(=O)COc3ccccc3Cl)c2)c1` gave a fluorescence interference ratio of 0.946. With `CCC1=NN(C(=O)c2cccc(Br)c2)C(O)(c2ccc(C)cc2)C1` (stereo not given) the fluorescence interference ratio was 0.942. With `COc1ccc(C(=O)/C=C/Nc2ccc(S(=O)(=O)N=C(N)N)cc2)cc1OC` the fluorescence interference ratio was 0.963. With `C=CC[n+]1c(-c2ccc(OC)cc2)csc1Nc1cccc(C)c1C` the fluorescence interference ratio was 1.2 (active). Molecule `COc1ccc(Cl)cc1C(=O)N1CCN(c2cccc(Cl)c2)CC1` has a fluorescence interference ratio of 0.934. With `COc1ccccc1OCC(=O)Nc1nc(-c2cccs2)c(NC(=O)c2ccccc2)s1` the fluorescence interference ratio was 0.958. `Cc1cccc(OCC(=O)Nc2ccc(Cl)c(C(F)(F)F)c2)c1` gave a fluorescence interference ratio of 1.07. In the case of `CC1=NN(C(=O)c2ccc(Br)cc2)C(O)(c2ccccc2)C1` (stereo not given), the fluorescence interference ratio is reported as 0.753 (active). With `O=C(c1ccc(Cl)cc1)N1N=C(c2ccc(F)cc2)CC1(O)C(F)(F)F` (stereo not given) the fluorescence interference ratio was 0.933. In the case of `Cc1cc(C)c(NC(=O)C(=O)NCC(C)O)c(C)c1` (stereo not given), the fluorescence interference ratio is reported as 1.01. With `NC(=NS(=O)(=O)c1ccccc1)c1ccc(Cl)cc1` the fluorescence interference ratio was 1.06. `COc1ccc(OC)c(S(=O)(=O)N2CCC(Cc3ccccc3)CC2)c1` showed a fluorescence interference ratio of 0.968. For `Cc1ccc(NCC(O)COc2ccc(OCC(O)CNc3ccc(C)cc3C)cc2)c(C)c1` (stereo not given), the fluorescence interference ratio was 1.06. Molecule `CC(=O)CC(=O)Nc1ccc2c(c1)OCCO2` has a fluorescence interference ratio of 1.13.

— PubChem BioAssay AID720488 (Milwaukee Institute for Drug Discovery, 2013)
